Growth data for nine compounds are collected here from PubChem BioAssay (NCI).

Test systems include SK-MEL-2 melanoma; EKVX NSCLC; SN12C renal; UO-31 renal; TK-10 renal; ACHN renal; CAKI-1 renal; A498 renal; CCRF-CEM leukemia; MOLT-4 leukemia.
Common to all, as to assay: NCI-60 one-dose screen, 48 h (100 = growth as untreated, 0 = no growth, -100 = all killed)
What all share (settings): 10 µM unless noted

About 83,000 compounds went through this panel and 20% of them were active in at least one assay; those are over-represented in the sample as a whole.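 Assay: single dose, 48 h. Readout: percent growth (0 = no net growth; negative = cell death). Active: <10.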 Values without a mark were called inactive. Calls of active or inactive are those of the source. *1 amine or outer side, *2 acyl side, *3 side chain or, on linkers, in order; H or OH if unused. Where a SMILES comes first, the peptide text is derived from it. [ ]: non-standard residue; d: D form. The star is where a group is joined. X5 = CCC(=O)CC1CC(C)CC(C(=O)[*:2])N1[*:1]; X4 = CCCCCCCCC(C)C(=O)*; Aib = CC(C)(N)C(=O)O; X6 = CC(CN(C)CCO)N*

In the case of `Nc1nc(N)c2cc(Sc3cccc(C(F)(F)F)c3)ccc2n1`, the growth in the assay with SK-MEL-2 melanoma is 68.5%; in the assay on EKVX NSCLC, 23.7%; with SN12C renal, 26.5%; in the assay with UO-31 renal, 21.3%; in the assay with TK-10 renal, 43.5%; in the assay on ACHN renal, 26.6%. Also, the growth in the assay with CAKI-1 renal is 9.5% (active); in the assay with A498 renal, 54%; in the assay on CCRF-CEM leukemia, 33.2%; in the assay on MOLT-4 leukemia, 14.3%.
Consider `Oc1ccc(Nc2ccc3ccccc3c2)cc1`, for which the growth with SK-MEL-2 melanoma was 62.4%; in the assay on EKVX NSCLC it was 79%; in the assay with SN12C renal, 64.8%; in the assay on UO-31 renal, 10.6%; in the assay on TK-10 renal, 45.3%; with ACHN renal it was 18.5%. The growth with CAKI-1 renal was 8.98% (active); in the assay with A498 renal, 94.1%; in the assay on CCRF-CEM leukemia, 49%; in the assay on MOLT-4 leukemia, 46.8%.
As to `OC(CSc1ccccc1)CN1CCN(c2ccc(Cl)cc2)CC1` (stereo not given), the growth in the assay with SK-MEL-2 melanoma was 98.5%; with EKVX NSCLC, 95.2%; with SN12C renal, 94.4%; in the assay with UO-31 renal, 84.8%; in the assay with TK-10 renal it was 101%; in the assay with ACHN renal it was 97.9%. In addition, the growth was 88.1% with CAKI-1 renal, 82.1% in the assay with A498 renal, 86% in the assay with CCRF-CEM leukemia and 83% in the assay with MOLT-4 leukemia.
As for `NC(=S)N/N=C/c1ncccc1O`, the growth in the assay with SK-MEL-2 melanoma was 103%; with EKVX NSCLC it was 44.1%; in the assay on SN12C renal, 20.5%; in the assay on UO-31 renal, 1.36% (active); with TK-10 renal, 71.2%; in the assay on ACHN renal, 10.7%. Further, the growth is 15.1% with CAKI-1 renal, 1.76% (active) in the assay with CCRF-CEM leukemia and 4.88% (active) with MOLT-4 leukemia.
In the case of `O=C(OC12CC3CC(CC(C3)C1)C2)c1ccc(NCc2cc(O)ccc2O)cc1`, the growth in the assay with SK-MEL-2 melanoma was -19.9% (active); with EKVX NSCLC, -67.9% (active); in the assay on SN12C renal, -3.25% (active); with UO-31 renal it was -100% (active); with TK-10 renal it was -95.9% (active); in the assay on ACHN renal, -89.7% (active). Also, the growth was -92.5% (active) in the assay with CAKI-1 renal, -23.7% (active) in the assay with CCRF-CEM leukemia and -19.5% (active) in the assay with MOLT-4 leukemia.
Regarding `CCCCCCCCC(C)C(=O)N1CCCC1C(=O)N1C(CC(=O)CC)CC(C)CC1C(=O)NC(C)C(=O)NC(C)(C)C(=O)NC(C)(C)C(=O)NC(C(=O)NC(C)C(=O)NC(C)(C)C(=O)NC(C)(C)C(=O)NC(C)CN(C)CCO)C(C)CC` (stereo not given) (X4-P[X5]A[Aib][Aib]IA[Aib][Aib]-X6; configuration not given here), the growth with SK-MEL-2 melanoma was -34% (active); in the assay on EKVX NSCLC it was -25.3% (active); with SN12C renal, -78.5% (active); in the assay with UO-31 renal, -48.1% (active); with TK-10 renal it was -50.5% (active); in the assay with ACHN renal, -54.5% (active). The growth in the assay on CAKI-1 renal was 7.86% (active); with CCRF-CEM leukemia it was -33.3% (active); in the assay with MOLT-4 leukemia, -40.9% (active).
Turning to `O=C1C=CC(=O)N1c1ccccc1`, the growth with SK-MEL-2 melanoma is 103%; in the assay on EKVX NSCLC, 99.6%; with SN12C renal, 84.4%; in the assay on UO-31 renal, 87.4%; with TK-10 renal, 105%; in the assay with ACHN renal it was -37.3% (active). Moreover, the growth in the assay on A498 renal was 105%; in the assay with MOLT-4 leukemia, 42.2%.
Turning to `CCCCCCCCCCCCCCCCCC[S+](C)CC` (stereo not given), the growth with SK-MEL-2 melanoma was 48.1%; with EKVX NSCLC it was 91.7%; with SN12C renal, 25.7%; in the assay on UO-31 renal, 59.6%; in the assay with TK-10 renal, 9.52% (active); in the assay with ACHN renal it was 16.2%. Also, the growth with CAKI-1 renal was 66.5%; in the assay on A498 renal, 63.2%; with CCRF-CEM leukemia it was 14.6%; with MOLT-4 leukemia, -4.95% (active).
With `CCOC(=O)c1cc(CC)sc1NC(=O)CC(C)=O`, the growth in the assay on SK-MEL-2 melanoma is 61.5%; in the assay with EKVX NSCLC, 51%; in the assay with SN12C renal it was 53%; in the assay with UO-31 renal it was 40.8%; in the assay on TK-10 renal it was 70.9%; in the assay on ACHN renal, 39.9%. Also, the growth was 53.1% with CAKI-1 renal, 98.7% in the assay with A498 renal, 35.5% with CCRF-CEM leukemia and 14.4% in the assay on MOLT-4 leukemia.
